Inconclusive results are not listed. Values without a mark were called inactive. Active and inactive are the calls of the source. Unless noted, the call rests on the fitted dose curve.
Assay: qHTS assay for small molecule agonists of the antioxidant response element (ARE) signaling pathway (AID 743202; active means well fitted activation curve with a large enough effect in the signal ratio in the repeat runs, not every such curve was filed as active; the % refers to the signal ratio; further: potency means the concentration at half of the fitted maximal effect)
Conditions: HepG2 ARE-bla reporter, beta-lactamase FRET, 16 h; series mostly up to 73.3 µM; activation: at the top concentration
Summary of the method: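 ARE-bla HepG2 cells (beta-lactamase reporter under the antioxidant response element), plated 5 hours, then exposed to compounds 16 hours at 37 C. LiveBLAzer B/G FRET substrate added for 2 hours at room temperature; fluorescence intensity read.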
On the % scale 0 is the no-effect control and ±100 the full control effect.

| Structure (SMILES) | activation | Potency |
| --- | --- | --- |
| CC(Cl)(Cl)[N+](=O)[O-] | -7.44% | – |
| CC(C)CP(=S)(S)CC(C)C | 1.55% | – |
| COC(=O)c1c(C(F)F)nc(C(F)(F)F)c(C2=NCCS2)c1CC(C)C | 0.162% | – |
| CCS(=O)(=O)C(C)(C)S(=O)(=O)CC | -16.4% | – |
| O=C1c2ccccc2C(=O)c2ccccc21 | 2.48% [at 34.3 µM] | – |
| COC(=O)c1ccccc1S(=O)(=O)NC(=O)Nc1nc(C)cc(C)n1 | 4.71% | – |
| CCCCc1c(C)nc(NCC)[nH]c1=O | 0.529% | – |
| CCOP(=S)(OCC)Oc1nc(Cl)n(C(C)C)n1 | -16.9% | – |
| CCC1(c2ccccc2)C(=O)NC(=O)NC1=O | 10% [at 94.8 µM] | – |
| Nc1cc2c3c(c1)C(c1ccccc1)=N[C@@H](NC(=O)c1cccnc1)C(=O)N3CC2 | 1.33% | – |
| COc1cc(OC)nc(Oc2cccc(Oc3nc(OC)cc(OC)n3)c2C(=O)O)n1 | 14% | – |
| CCC(C)(C)c1cc(-n2nc3ccccc3n2)c(O)c(C(C)(C)CC)c1 | 0.065% [at 94.8 µM] | – |
| [Cl][Sn]([Cl])([Cl])[Cl] | -8.81% [at 94.8 µM] | – |
| CNC(=O)Oc1c(C(C)(C)C)cc(C)cc1C(C)(C)C | -3.17% | – |
| Cc1ncsc1CCCl | 11% | – |
| CCCSC(=O)Cl | -1.28% [at 94.8 µM] | – |
| COC(=O)C(C)Oc1ccc(Oc2ccc(Cl)cc2Cl)cc1 (stereo not drawn) | -19.1% | – |
| CCOC(=O)CP(=O)(OCC)OCC | -2.46% | – |
| CN1CCN(C(=O)O[C@H]2c3nccnc3C(=O)N2c2ccc(Cl)cn2)CC1 | -0.608% | – |
| CC(COc1ccc(Oc2ccccc2)cc1)Oc1ccccn1 (stereo not drawn) | – | 48.5 µM (active) |
| CCN(Cc1ccc(Cl)nc1)/C(=C/[N+](=O)[O-])NC | 20.7% | – |
| CC1CCCCC1NC(=O)Nc1ccccc1 (stereo not drawn) | 8.01% | – |
| NC(=O)c1cc([N+](=O)[O-])cc([N+](=O)[O-])c1 | – | 23.7 µM (active) |
| Cc1nnc2n1-c1sc(CCC(=O)N3CCOCC3)cc1C(c1ccccc1Cl)=NC2 | -1.27% | – |
| Cc1cccc(C#N)c1 | 8.4% | – |
| ClC(Cl)Br | 0.535% [at 94.8 µM] | – |
| c1cc2c(c(N3CCNCC3)c1)OCCO2 | -14.3% | – |
| CN1C(=S)CN=C(c2ccccc2)c2cc(Cl)ccc21 | 1.66% | – |
| CS(=O)(=O)c1cc(C(F)(F)F)ccc1C(=O)c1cnoc1C1CC1 | -11.2% | – |

Assay: qHTS assay for small molecule agonists of the antioxidant response element (ARE) signaling pathway - cell viability counter screen (AID 743203); further: nearly all actives have a fitted effect of over 55% in size
Conditions: ARE-bla HepG2 viability, CellTiter-Glo luminescence, 16 h; series mostly up to 73.3 µM; viability change, negative = cytotoxic: at the top concentration
Summary of the method: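 Compounds in DMSO were pinned onto ARE-bla HepG2 cells plated 5 hrs earlier at 2,000 cells/well. Sixteen hours later at 37C/5% CO2, CellTiter-Glo was added and luminescence measured after 30 min at room temperature.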

| Structure (SMILES) | viability change, negative = cytotoxic |
| --- | --- |
| O=[N+]([O-])c1ccc(CBr)cc1 | 0.592% [at 94.8 µM] |
| CC(Cl)(Cl)[N+](=O)[O-] | 1.59% |
| CC(C)CP(=S)(S)CC(C)C | 1.7% |
| COC(=O)c1c(C(F)F)nc(C(F)(F)F)c(C2=NCCS2)c1CC(C)C | 2.42% |
| CCS(=O)(=O)C(C)(C)S(=O)(=O)CC | -13.3% |
| O=C1c2ccccc2C(=O)c2ccccc21 | 2.45% [at 34.3 µM] |
| COC(=O)c1ccccc1S(=O)(=O)NC(=O)Nc1nc(C)cc(C)n1 | 1.64% |
| CCCCc1c(C)nc(NCC)[nH]c1=O | 3.47% |
| CCOP(=S)(OCC)Oc1nc(Cl)n(C(C)C)n1 | 0.392% |
| CCC1(c2ccccc2)C(=O)NC(=O)NC1=O | 5.88% [at 94.8 µM] |
| Nc1cc2c3c(c1)C(c1ccccc1)=N[C@@H](NC(=O)c1cccnc1)C(=O)N3CC2 | 1.5% |
| CC(C1CC1)C(O)(Cn1cncn1)c1ccc(Cl)cc1 (stereo not drawn) | -3.94% |
| CCC(C)(C)c1cc(-n2nc3ccccc3n2)c(O)c(C(C)(C)CC)c1 | 5.81% [at 94.8 µM] |
| [Cl][Sn]([Cl])([Cl])[Cl] | 2.55% [at 94.8 µM] |
| CNC(=O)Oc1c(C(C)(C)C)cc(C)cc1C(C)(C)C | -2.62% |
| CSc1nc(N=[N+]=[N-])nc(NC(C)C)n1 | -0.471% |
| Cc1ncsc1CCCl | 6.27% |

| Structure (SMILES) | viability change, negative = cytotoxic |
| --- | --- |
| CCCSC(=O)Cl | 7.36% [at 94.8 µM] |
| COC(=O)C(C)Oc1ccc(Oc2ccc(Cl)cc2Cl)cc1 (stereo not drawn) | 1.09% |
| CCOC(=O)CP(=O)(OCC)OCC | -1.25% |
| CN1CCN(C(=O)O[C@H]2c3nccnc3C(=O)N2c2ccc(Cl)cn2)CC1 | 1.79% |
| CC(COc1ccc(Oc2ccccc2)cc1)Oc1ccccn1 (stereo not drawn) | 8.63% |
| CCN(Cc1ccc(Cl)nc1)/C(=C/[N+](=O)[O-])NC | 7.56% |
| CCCSP(=S)(OCC)Oc1ccc(Cl)cc1Cl (stereo not drawn) | -14.9% |
| CC1CCCCC1NC(=O)Nc1ccccc1 (stereo not drawn) | -11.4% |
| NC(=O)c1cc([N+](=O)[O-])cc([N+](=O)[O-])c1 | 3.67% |
| Cc1nnc2n1-c1sc(CCC(=O)N3CCOCC3)cc1C(c1ccccc1Cl)=NC2 | 12% |
| CC(CCc1ccccc1)NC(C)C(O)c1ccc(O)cc1 (stereo not drawn) | -3.21% |
| Cc1cccc(C#N)c1 | 0.284% |
| ClC(Cl)Br | 4.25% [at 94.8 µM] |
| c1cc2c(c(N3CCNCC3)c1)OCCO2 | 5.71% |
| CN1C(=S)CN=C(c2ccccc2)c2cc(Cl)ccc21 | 15.9% |
| CC1(C)C(=O)NC(=O)NC1=O | -5.37% |
| CS(=O)(=O)c1cc(C(F)(F)F)ccc1C(=O)c1cnoc1C1CC1 | -1.19% |

From PubChem BioAssay (Tox21)
